Results published in PubChem BioAssay (EPA / NIEHS).
Records with an inconclusive call do not appear. The source made the active and inactive calls. Rule for the calls: active = hit-call score of the fitted dose curve at least 0.9, where 1 is the maximum; inconclusive = response in the unintended direction; inactive = score below 0.9.

Tested on: turtle Androgen Receptor (AR), gene 101947425
Assay: ATG_trAR_XSP1: Attagene TRANS-FACTORIAL Multi-Species (XSP1) HepG2 Assay for turtle Androgen Receptor (AR) (AID 2283786)
Method: ATG_XSP1_multi-species_TRANS is a cell-based, multiplexed assay created by modifying the existing Attagene TRANS-FACTORIAL system to include a panel of nuclear receptors from some or all the following species: human (Homo sapiens), mouse (Mus musculus), frog (Xenopus laevis), zebrafish (Danio rerio), chicken (Gallus gallus), and turtle (Chrysemys picta). The ECOTOX-FACTORIAL format uses HepG2, a human liver cell line, with measurements taken at 24 hours after chemical dosing in a 24-well plate. Xsp1 included 3 nM 6-alpha-fluorotestosterone to partially stimulate the androgen receptor.ATG_trAR_XSP1 is one of 29 assay components measured or calculated from the ATG_XSP1_multi-species_TRANS assay. It is designed to make measurements of mRNA induction, a form of inducible reporter, as detected with fluorescence intensity signals by Reverse transcription polymerase chain reaction (RT-PCR) and Capillary electrophoresis technology.The assay endpoint ATG_trAR_XSP1 was analyzed in the positive analysis fitting direction relative to DMSO as the negative control and baseline of activity. Using a type of inducible reporter, measures of mRNA for gain-of-signal activity can be used to understand the reporter gene at the transcription factor-level as they relate to the gene AR. Furthermore, this assay endpoint can be referred to as a primary readout, because this assay has produced multiple assay endpoints where this one serves a reporter gene function. […]
Human liver HepG2 cells are transiently transfected with multiple reporter transcription units (MRTUs) in 6-well plates using FuGene 6 reagent (Roche; 3 ml FuGene/1 mg DNA). […] A major difference between the CIS and TRANS system is that in CIS activities of endogenous TFs are measured, whereas the TRANS assay evaluates changes in activities of exogenous, chimeric NR-Gal4 proteins. […] The fragments were purified using Qiaquick PCR columns (Qiagen), analyzed on an ABI 3130xL genetic analyzer (Applied Biosystems) with peak positions identified by using a set of X-rhodamine (ROX)-labeled MapMarker1000 molecular weight standards (BioVentures). […]
In the case of CCCCC(CC)COC(=O)c1ccccc1C(=O)O (configuration not stated), the outcome was “inactive”. With O=C(c1ccc(O)cc1O)c1ccc(O)cc1O the outcome was “inactive”. In the case of CC1(C)C(C=C(Cl)Cl)C1C(=O)OCc1cccc(Oc2ccccc2)c1 (configuration not stated), the outcome was “inactive”.

Target: AR (gene 367) (UniProt P10275)
Sequence (P10275 whole entry, looked up): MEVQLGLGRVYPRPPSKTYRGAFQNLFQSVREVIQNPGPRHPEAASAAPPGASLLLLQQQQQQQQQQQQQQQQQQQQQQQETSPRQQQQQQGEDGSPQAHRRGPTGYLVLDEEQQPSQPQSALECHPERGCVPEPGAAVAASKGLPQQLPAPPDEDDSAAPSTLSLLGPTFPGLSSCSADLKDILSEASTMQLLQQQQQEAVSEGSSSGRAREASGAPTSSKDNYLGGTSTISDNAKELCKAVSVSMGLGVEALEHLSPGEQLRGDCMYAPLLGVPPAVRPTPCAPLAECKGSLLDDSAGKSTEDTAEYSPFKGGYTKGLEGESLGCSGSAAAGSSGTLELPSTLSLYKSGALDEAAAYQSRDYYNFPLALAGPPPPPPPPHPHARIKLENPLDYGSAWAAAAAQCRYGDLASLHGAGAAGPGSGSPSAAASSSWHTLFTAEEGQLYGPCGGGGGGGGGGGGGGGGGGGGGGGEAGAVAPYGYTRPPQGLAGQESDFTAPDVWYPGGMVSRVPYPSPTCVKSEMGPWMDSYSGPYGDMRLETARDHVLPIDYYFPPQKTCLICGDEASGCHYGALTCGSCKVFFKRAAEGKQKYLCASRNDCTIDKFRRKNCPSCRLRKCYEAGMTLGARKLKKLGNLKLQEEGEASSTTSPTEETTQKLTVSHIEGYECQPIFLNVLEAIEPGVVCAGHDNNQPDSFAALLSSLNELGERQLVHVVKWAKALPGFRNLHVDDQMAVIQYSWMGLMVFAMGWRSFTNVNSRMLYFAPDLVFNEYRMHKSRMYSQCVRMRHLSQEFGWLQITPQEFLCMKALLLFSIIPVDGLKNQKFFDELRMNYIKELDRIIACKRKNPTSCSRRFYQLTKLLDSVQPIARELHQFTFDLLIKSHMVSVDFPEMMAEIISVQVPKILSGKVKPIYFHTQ
Assay: ACEA_AR_antagonist_80hr: ACEA Biosciences xCELLigence Real-Time Cell Analysis on Androgen Receptor Antagonism for Proliferation (AID 2283787);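 note: 22Rv1 human prostate cancer cells with growth followed by electrical impedance; hits lower the impedance growth signal relative to DMSO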
In short: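 Impedance-based real-time growth of 22Rv1 prostate cells, read 80 h after dosing. Eight concentrations, 1:4 series, top 100 uM final (0.5% DMSO), n = 2; signal decrease scored against DMSO.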
In the case of CN(C)C(=O)Nc1ccc(Cl)c(Cl)c1, the AC50 was 40.8 µM (active). With C[C@]12CC[C@@H]3c4ccc(O)cc4C[C@@H](CCCCCCCCCS(=O)CCCC(F)(F)C(F)(F)F)[C@H]3[C@@H]1CC[C@@H]2O (some centres not stated) the AC50 was 11.9 µM (active). With O=C(O)C1(C(=O)Nc2ccc(Cl)cc2Cl)CC1 the AC50 was 65.1 µM (active). For CCCN(CCC)C(=O)SCC, the outcome was “inactive”. For c1ccc2[nH]c(-c3cscn3)nc2c1, the AC50 was 50 µM (active). With COC(=O)CSc1cc(N=c2sc(=O)n3n2CCCC3)c(F)cc1Cl the outcome was “inactive”. In the case of N#CSCSc1nc2ccccc2s1, the AC50 was 15.1 µM (active). In the case of O=C(c1ccc(O)cc1O)c1ccc(O)cc1O, the AC50 was 26.3 µM (active). For CCSC(=O)N(CC(C)C)CC(C)C, the outcome was “inactive”. For CCCOC(=O)c1ccc(C(=O)OCCC)nc1, the outcome was “inactive”. In the case of CCCCOCCOCCOCc1cc2c(cc1CCC)OCO2, the AC50 was 76.3 µM (active). For O=C(c1ccccc1)C1CCCCC1, the outcome was “inactive”. For CSC(=O)c1cccc2nnsc12, the outcome was “inactive”. With Cc1nn(C)c(Oc2ccccc2)c1C=NOCc1ccc(C(=O)OC(C)(C)C)cc1 the AC50 was 12.7 µM (active). With CC1(C)C(C=C(Cl)Cl)C1C(=O)OCc1cccc(Oc2ccccc2)c1 (configuration not stated) the AC50 was 33 µM (active). With CCOC(=O)C(C)Oc1ccc(Oc2nc3ccc(Cl)cc3o2)cc1 (configuration not stated) the AC50 was 42.6 µM (active). For CC(C)(c1ccc(O)cc1)c1ccc(O)cc1, the AC50 was 43.6 µM (active).

Target: Estrogen receptor beta (Homo sapiens) (UniProt Q92731)
Sequence (Q92731 whole entry, looked up): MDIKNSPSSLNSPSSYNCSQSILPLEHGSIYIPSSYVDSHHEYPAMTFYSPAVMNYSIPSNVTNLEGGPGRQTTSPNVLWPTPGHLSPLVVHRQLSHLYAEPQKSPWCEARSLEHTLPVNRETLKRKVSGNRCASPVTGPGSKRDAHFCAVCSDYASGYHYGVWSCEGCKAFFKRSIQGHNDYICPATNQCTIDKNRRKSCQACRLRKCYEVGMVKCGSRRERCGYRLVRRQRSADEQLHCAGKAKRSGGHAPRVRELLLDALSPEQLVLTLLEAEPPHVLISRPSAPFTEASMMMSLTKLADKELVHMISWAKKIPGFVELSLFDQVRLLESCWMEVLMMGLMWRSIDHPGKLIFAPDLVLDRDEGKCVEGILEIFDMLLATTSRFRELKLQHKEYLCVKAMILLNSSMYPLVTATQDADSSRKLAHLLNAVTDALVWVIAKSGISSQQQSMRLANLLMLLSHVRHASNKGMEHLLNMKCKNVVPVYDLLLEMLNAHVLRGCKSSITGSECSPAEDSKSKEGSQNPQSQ
Assay: ATG_hERb_XSP1: Attagene TRANS-FACTORIAL Multi-Species (XSP1) HepG2 Assay for human Estrogen Receptor (ESR2) (AID 2283788)
Method: ATG_XSP1_multi-species_TRANS is a cell-based, multiplexed assay created by modifying the existing Attagene TRANS-FACTORIAL system to include a panel of nuclear receptors from some or all the following species: human (Homo sapiens), mouse (Mus musculus), frog (Xenopus laevis), zebrafish (Danio rerio), chicken (Gallus gallus), and turtle (Chrysemys picta). The ECOTOX-FACTORIAL format uses HepG2, a human liver cell line, with measurements taken at 24 hours after chemical dosing in a 24-well plate. Xsp1 included 3 nM 6-alpha-fluorotestosterone to partially stimulate the androgen receptor.ATG_hERb_XSP1 is one of 29 assay components measured or calculated from the ATG_XSP1_multi-species_TRANS assay. It is designed to make measurements of mRNA induction, a form of inducible reporter, as detected with fluorescence intensity signals by Reverse transcription polymerase chain reaction (RT-PCR) and Capillary electrophoresis technology.The assay endpoint ATG_hERb_XSP1 was analyzed in the positive analysis fitting direction relative to DMSO as the negative control and baseline of activity. Using a type of inducible reporter, measures of mRNA for gain-of-signal activity can be used to understand the reporter gene at the transcription factor-level as they relate to the gene ER. Furthermore, this assay endpoint can be referred to as a primary readout, because this assay has produced multiple assay endpoints where this one serves a reporter gene function. To generalize the intended target to other relatable targets, this assay endpoint is annotated to the nuclear receptor intended target family, where the subfamily is steroidal.
Human liver HepG2 cells are transiently transfected with multiple reporter transcription units (MRTUs) in 6-well plates using FuGene 6 reagent (Roche; 3 ml FuGene/1 mg DNA). The MRTU constructs are regulated by a cis-regulating element (promoter). […] A major difference between the CIS and TRANS system is that in CIS activities of endogenous TFs are measured, whereas the TRANS assay evaluates changes in activities of exogenous, chimeric NR-Gal4 proteins. […] At the end of 24 hour incubation, total RNA was isolated using TriZol reagent (Invitrogen). The isolated RNA is then reverse-transcribed using oligo(dT) primer and Mo-MLV reverse transcriptase (Invitrogen) with DNAse I (Ambion) treatment for 30 min. The one-tenth of the produced cDNA was amplified by PCR using Taq DNA polymerase (Invitrogen) and two reporter sequence-specific primers. The PCR products were fluorescently labeled by primer extension with 6-arboxyfluorescein (6-FAM) 5'-labeled reporter sequence-specific primer (2 min at 95 C, 20 s at 68 C and 10 min at 72 C) and these products were digested with 5U of HpaI (New England Biolabs) for 2h at 37 C. The fragments were purified using Qiaquick PCR columns (Qiagen), analyzed on an ABI 3130xL genetic analyzer (Applied Biosystems) with peak positions identified by using a set of X-rhodamine (ROX)-labeled MapMarker1000 molecular weight standards (BioVentures). The raw capillary electrophoresis data was processed using Attagraph software (Attagene).
In the case of CC(=O)S[C@@H]1CC2=CC(=O)CC[C@]2(C)[C@H]2CC[C@@]3(C)[C@@H](CC[C@@]34CCC(=O)O4)[C@H]12, the outcome was “inactive”. For CCCCC(CC)COC(=O)c1ccccc1C(=O)O (configuration not stated), the outcome was “inactive”. With O=C(c1ccc(O)cc1O)c1ccc(O)cc1O the AC50 was 0.227 µM (active). In the case of CC(C)CCCCCCc1ccc(O)cc1, the AC50 was 0.246 µM (active). In the case of Oc1ccc(C(c2ccc(O)cc2)C(Cl)(Cl)Cl)cc1, the outcome was “inactive”. With C=CCOC(Cn1ccnc1)c1ccc(Cl)cc1Cl (configuration not stated) the AC50 was 7.53 µM (active).

Target: GAL4 Transcription Factor (Internal Marker), GAL4 (gene 855828) (UniProt P04386)
Sequence (P04386 whole entry, looked up, the tested form may be a part): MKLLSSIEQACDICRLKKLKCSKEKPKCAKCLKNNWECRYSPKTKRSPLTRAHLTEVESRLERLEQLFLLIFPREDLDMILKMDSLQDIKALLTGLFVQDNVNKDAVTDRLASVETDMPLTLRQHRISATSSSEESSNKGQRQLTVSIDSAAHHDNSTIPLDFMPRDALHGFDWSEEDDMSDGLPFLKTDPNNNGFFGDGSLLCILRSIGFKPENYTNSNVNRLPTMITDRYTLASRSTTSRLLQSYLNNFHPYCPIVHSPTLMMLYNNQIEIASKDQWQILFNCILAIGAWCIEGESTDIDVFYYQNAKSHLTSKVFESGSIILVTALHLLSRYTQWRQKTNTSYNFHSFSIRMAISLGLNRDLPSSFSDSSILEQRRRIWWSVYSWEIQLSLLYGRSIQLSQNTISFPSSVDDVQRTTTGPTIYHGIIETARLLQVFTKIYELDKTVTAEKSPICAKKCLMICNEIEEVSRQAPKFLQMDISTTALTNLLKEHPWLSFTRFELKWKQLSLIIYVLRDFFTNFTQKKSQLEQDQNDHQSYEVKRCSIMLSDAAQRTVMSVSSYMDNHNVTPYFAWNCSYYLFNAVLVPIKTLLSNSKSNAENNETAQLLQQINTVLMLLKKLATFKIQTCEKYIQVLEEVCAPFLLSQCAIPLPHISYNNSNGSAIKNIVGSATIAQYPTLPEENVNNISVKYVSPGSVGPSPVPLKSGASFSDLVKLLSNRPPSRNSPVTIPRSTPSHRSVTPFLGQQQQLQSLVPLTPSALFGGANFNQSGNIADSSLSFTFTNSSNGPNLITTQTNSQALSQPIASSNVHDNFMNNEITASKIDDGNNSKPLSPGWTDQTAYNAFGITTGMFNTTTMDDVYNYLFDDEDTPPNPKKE
Assay: ATG_GAL4_XSP1: Attagene TRANS-FACTORIAL Multi-Species (XSP1) HepG2 Assay for GAL4 Transcription Factor (Internal Marker) (AID 2283789)
In short: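 This background-control endpoint measures GAL4-driven reporter mRNA via RT-PCR and capillary electrophoresis of labelled fragments. Transiently transfected HepG2 cells were treated 24 h, with 3 nM 6-alpha-fluorotestosterone included, and gain-of-signal was fitted against DMSO.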
For CCCCC(CC)CN1C(=O)C2C3C=CC(C3)C2C1=O (configuration not stated), the outcome was “inactive”. With CCCCC(CC)COC(=O)c1ccccc1C(=O)O (configuration not stated) the outcome was “inactive”. In the case of Oc1ccc(C(c2ccc(O)cc2)C(Cl)(Cl)Cl)cc1, the outcome was “inactive”. With CC1(C)C(C=C(Cl)Cl)C1C(=O)OCc1cccc(Oc2ccccc2)c1 (configuration not stated) the outcome was “inactive”.

Tested on: not listed separately
Assay: ATG_M_06_XSP1: Attagene TRANS-FACTORIAL Multi-Species (XSP1) HepG2 Assay for M06 Transcription Factor (Internal Marker) (AID 2283790)
In short: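 This background-control readout tracks M06 reporter mRNA, measured by RT-PCR and capillary electrophoresis. HepG2 cells transiently carrying the GAL4-UAS reporter panel were dosed for 24 h with 3 nM 6-alpha-fluorotestosterone added for partial AR stimulation; increases were scored relative to DMSO.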
With CC(=O)S[C@@H]1CC2=CC(=O)CC[C@]2(C)[C@H]2CC[C@@]3(C)[C@@H](CC[C@@]34CCC(=O)O4)[C@H]12 the outcome was “inactive”. With CCCCC(CC)COC(=O)c1ccccc1C(=O)O (configuration not stated) the outcome was “inactive”. For O=C(c1ccc(O)cc1O)c1ccc(O)cc1O, the outcome was “inactive”. In the case of CC(C)CCCCCCc1ccc(O)cc1, the outcome was “inactive”. With Oc1ccc(C(c2ccc(O)cc2)C(Cl)(Cl)Cl)cc1 the outcome was “inactive”. With C=CCOC(Cn1ccnc1)c1ccc(Cl)cc1Cl (configuration not stated) the outcome was “inactive”. With CC(C)(c1ccc(O)cc1)c1ccc(O)cc1 the outcome was “inactive”.
